# Measurements as given in PubChem BioAssay (EPA / NIEHS).
# Values joined by “and” are separate entries in the source; they are usually repeats but may differ in a detail not shown here. Equal entries are not always repeated. Results filed as inconclusive are left out. Where a structure was tested more than once in an assay, its records may differ in their call. Active and inactive are the calls of the source. Rule for the calls, unless noted: active = hit-call score of the fitted dose curve at least 0.9, where 1 is the maximum; inactive = score below 0.9.
# Assays:
# [1] = read-out: Human Leukocyte Antigen - DR isotype (HLADR), HLA-DRA (gene 3122); test: BSK_3C_HLADR: BioMAP Diversity Plus: 3C Assay for Human Leukocyte Antigen - DR isotype (HLADR) Biomarker Activity (AID 2283019); details: primary human endothelial cells (HUVEC); actives raise or lower the signal;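 for outcome: ELISA of cell-surface HLA-DR on HUVEC 24 h after dosing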
# In short: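 Primary human umbilical vein endothelial cells (3C system) were dosed with compound and cell-surface HLA-DR was quantified by ELISA at 24 h. Activity was fitted bidirectionally against DMSO as negative control and baseline.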
# [2] = read-out: Interleukin-8 (IL8), CXCL8 (gene 3576); test: BSK_3C_IL8: BioMAP Diversity Plus: 3C Assay for Interleukin-8 (IL8) Biomarker Activity (AID 2283020); details: primary human endothelial cells (HUVEC); actives raise or lower the signal
# In short: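 ELISA read-out of IL-8 from human umbilical vein endothelium, measured 24 h after chemical dosing. Activity is expressed relative to DMSO negative control, with both increases and decreases fitted.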
# [3] = read-out: Monokine induced gamma interferon (MIG), CXCL9 (gene 4283); test: BSK_3C_MIG: BioMAP Diversity Plus: 3C Assay for Monokine induced gamma interferon (MIG) Biomarker Activity (AID 2283021); details: primary human endothelial cells (HUVEC); actives raise or lower the signal;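 for AC50: MIG protein level measured by immunoassay in the treated endothelial cultures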
# In short: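 Read-out is ELISA detection of MIG on human umbilical vein endothelial cells, taken 24 h after dosing. Gain or loss of signal was scored relative to DMSO controls using bidirectional curve fitting.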
# [4] = BSK_3C_SRB: Viability Assessment in the BioMAP Diversity Plus: 3C Assay (AID 2283023); details: primary human endothelial cells (HUVEC);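 note: fitted both ways against DMSO so a hit may be signal rise or drop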
# In short: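 Primary human umbilical vein endothelial cells in the 3C system were read 24 h after compound dosing. Total protein was stained with 0.1% sulforhodamine B after 10% TCA fixation and read at 560 nm, with bidirectional fitting against DMSO as baseline.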
# [5] = read-out: Matrix Metallopeptidase 1 (MMP1), MMP1 (gene 4312); test: BSK_BE3C_MMP1: BioMAP Diversity Plus: BE3C Assay for Matrix Metallopeptidase 1 (MMP1) Biomarker Activity (AID 2283024); details: primary human bronchial epithelial cells; actives raise or lower the signal
# In short: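 Human bronchial epithelial cells (BE3C system) exposed to compound for 24 h; MMP1 then quantified by ELISA. Activity was fitted in both directions relative to DMSO.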
# [6] = BSK_3C_Vis: BioMAP Diversity Plus: 3C Assay for Morphology Visualization (AID 2283025); details: primary human endothelial cells (HUVEC);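 note: fitted both ways so gain or loss versus DMSO counts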;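 for AC50: light microscopy image of cell morphology used as background control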
# In short: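 Chemicals were added to primary human umbilical vein endothelium, cells were incubated 24 h, and morphology was then visualized by light microscopy. Gain or loss of signal was fitted bidirectionally relative to DMSO.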
# [7] = read-out: Pselectin, SELP (gene 6403); test: BSK_4H_Pselectin: BioMAP Diversity Plus: 4H Assay for Pselectin Biomarker Activity (AID 2283026); details: primary human endothelial cells (HUVEC); actives raise or lower the signal
# In short: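 ELISA read-out of P-selectin on human umbilical vein endothelium after 24 h of dosing. Values derive from bidirectional fitting relative to DMSO. Parallel SRB protein staining flagged overt cytotoxicity.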
# [8] = BSK_4H_SRB: Viability Assessment in the BioMAP Diversity Plus: 4H Assay (AID 2283027); details: primary human endothelial cells (HUVEC);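 note: cells exposed to compound for 24 h before staining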;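 for AC50: curves fitted both ways versus DMSO so AC50 may be loss or gain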
# In short: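 Human umbilical vein endothelial cells, 24 h after chemical dosing; total protein measured by 0.1% sulforhodamine B staining after 10% TCA fixation, read at 560 nm. Bidirectional fitting against DMSO.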
# [9] = BSK_BE3C_SRB: Viability Assessment in the BioMAP Diversity Plus: BE3C Assay (AID 2283028); details: primary human bronchial epithelial cells;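 for AC50: fitted both ways so AC50 may mark signal gain or loss versus DMSO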
# In short: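 Human primary bronchial epithelial cells were exposed to test chemicals for 24 h. Total protein in parallel cultures was then measured by staining with 0.1% sulforhodamine B after 10% TCA fixation, with absorbance read at 560 nm. Activity was fitted bidirectionally against DMSO.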
# [10] = biological target: human Vitamin D Receptor (VDR), VDR (gene 7421) (UniProt P11473); test: ATG_VDR_TRANS: Attagene TRANS-FACTORIAL HepG2 Assay for human Vitamin D Receptor (VDR) (AID 2283022; active = hit-call score of the fitted dose curve at least 0.9, where 1 is the maximum)
# Sequence of human Vitamin D Receptor (VDR), VDR (gene 7421) (P11473 whole entry, looked up, the tested form may be a part): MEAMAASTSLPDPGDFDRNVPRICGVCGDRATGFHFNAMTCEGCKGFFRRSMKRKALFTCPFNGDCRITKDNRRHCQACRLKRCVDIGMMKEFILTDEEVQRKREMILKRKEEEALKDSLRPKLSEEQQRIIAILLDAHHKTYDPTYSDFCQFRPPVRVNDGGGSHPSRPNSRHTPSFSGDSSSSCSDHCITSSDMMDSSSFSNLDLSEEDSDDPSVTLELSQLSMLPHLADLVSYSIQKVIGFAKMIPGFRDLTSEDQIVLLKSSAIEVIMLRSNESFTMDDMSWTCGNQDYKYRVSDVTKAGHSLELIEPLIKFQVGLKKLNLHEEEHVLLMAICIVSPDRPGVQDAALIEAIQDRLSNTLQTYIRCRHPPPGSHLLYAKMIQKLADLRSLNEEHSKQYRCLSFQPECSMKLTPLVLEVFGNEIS
# In short: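 HepG2 cells were transiently transfected with multiple GAL4-UAS reporter units, so signal reflects exogenous chimeric receptor-Gal4 activity. After 24 h compound exposure, reporter mRNA was measured by RT-PCR, fluorescent labelling and capillary electrophoresis, fitted for gain of signal versus DMSO.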
Compound,outcome [1],outcome [2],outcome [3],AC50 [4],outcome [5],outcome [6],outcome [7],outcome [8],outcome [9],outcome [4],AC50 [1],AC50 [2],AC50 [3],AC50 [6],AC50 [7],AC50 [8],outcome [10],AC50 [5],AC50 [9]
Cc1ccccc1CO[C@@H]1C[C@@]2(C(C)C)CC[C@]1(C)O2,inactive,inactive,inactive,31.3 µM (active),inactive,inactive,inactive,inactive,inactive,,,,,,,,,,
COS(=O)(=O)OC,inactive,inactive,inactive,,inactive,inactive,inactive,inactive,inactive,inactive,,,,,,,,,
Clc1ccc(C(c2ccccc2Cl)C(Cl)(Cl)Cl)cc1 (configuration not stated),,,,16.1 µM (active),inactive,,,,inactive,,10.2 µM (active),20.4 µM (active),21.5 µM (active),26.4 µM (active),19.1 µM (active),19.5 µM (active),,,
Sc1ccccc1,inactive,inactive,inactive,,inactive,inactive,inactive,inactive,inactive,inactive,,,,,,,inactive,,
Cc1cccc(C)c1N,inactive,inactive,inactive,,inactive,inactive,inactive,inactive,inactive,inactive,,,,,,,,,
Cc1ccc(O)c(C)c1,,inactive,inactive,,inactive,inactive,inactive,inactive,inactive,inactive,7.99 µM (active),,,,,,,,
CCC(C)(CC)c1cc(NC(=O)c2c(OC)cccc2OC)on1,inactive,inactive,inactive,,inactive,inactive,inactive,inactive,inactive,inactive,,,,,,,,,
Cc1cc(-c2ccc(N)c(C)c2)ccc1N,inactive,inactive,inactive,,inactive,inactive,inactive,inactive,inactive,inactive,,,,,,,,,
CCCN(CCC)N=O,inactive,inactive,inactive,,inactive,inactive,inactive,inactive,inactive,inactive,,,,,,,,,
Oc1ccc(C(c2ccc(O)cc2)(C(F)(F)F)C(F)(F)F)cc1,,,,16.2 µM (active),,,,,,,18.5 µM (active),18.8 µM (active),34.9 µM (active),18.7 µM (active),15.7 µM (active),28 µM (active),,34 µM (active),37.2 µM (active)
C1CC2OC2CC1C1CO1 (configuration not stated),inactive,inactive,inactive,,inactive,inactive,inactive,inactive,inactive,inactive,,,,,,,,,
c1cc2ccc3cccc4ccc(c1)c2c34,inactive,inactive,inactive,,inactive,inactive,inactive,inactive,inactive,inactive,,,,,,,,,
CCNc1nc(NC(C)C)nc(SC)n1,inactive,inactive,inactive,,inactive,inactive,inactive,inactive,inactive,inactive,,,,,,,,,
CC(c1ccc(O)cc1)(c1ccc(O)cc1)c1ccc(O)cc1,,inactive,inactive,28 µM (active),inactive,,,,inactive,,28.5 µM (active),,,39 µM (active),31.9 µM (active),20 µM (active),,,
O=C(O)C(F)(F)C(F)(F)C(F)(F)C(F)(F)C(F)(F)C(F)(F)C(F)(F)C(F)(F)F,inactive,inactive,inactive,54.3 µM (active) and 51.6 µM (active),inactive,inactive,inactive,inactive,,inactive,57.3 µM (active) and 55 µM (active),,,,,44 µM (active) and 46.1 µM (active),,52.4 µM (active) and 50.9 µM (active),34.8 µM (active) and 49.8 µM (active)
CCC(=O)O[C@H]1CC[C@H]2[C@@H]3CCC4=CC(=O)CC[C@]4(C)[C@H]3CC[C@]12C,,,,28.4 µM (active),inactive,,,,inactive,,33.9 µM (active),27.3 µM (active),38.8 µM (active),20.7 µM (active),34 µM (active),33.5 µM (active),,,
O=C(O)C(F)(F)C(F)(F)C(F)(F)C(F)(F)C(F)(F)C(F)(F)C(F)(F)C(F)(F)C(F)(F)F,,inactive,inactive,31.3 µM (active) and 53 µM (active) and 51.6 µM (active),inactive,inactive,inactive,,,,33.2 µM (active) and 53.3 µM (active) and 56.7 µM (active),53.6 µM (active) and 47 µM (active),58.5 µM (active) and 52.5 µM (active),,50.1 µM (active) and 49.5 µM (active),36.5 µM (active) and 52.1 µM (active) and 55 µM (active),,32.4 µM (active),29.6 µM (active) and 12.6 µM (active) and 15.8 µM (active)
